The whole screen tested about 2,100 compounds, of which about 940 (45%) were called active. Roughly 48% stayed inconclusive and do not appear here. Calls follow the shape of the dose curve; as a rule, active = well fitted inhibition curve with a large enough effect; inconclusive = small, poorly fitted or top-dose-only effect; inactive = no such curve, though single readings can be large or run the other way. So high a share suggests a set chosen from earlier hits. The list shows a part of the results.
Test: Confirmatory qHTS for Inhibitors of ATXN expression; also: nearly all actives have a fitted effect of over 65% in size
Settings: ATXN2-luciferase reporter cells, luminescence, 24 h; series mostly up to 11.5 µM
How it was run: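 Cells carrying ATXN2-luciferase reporter exposed 24 h at 37 C to compound. Viability then read by CellTiter-Fluor (25 uM GF-AFC, 30 min), followed by SteadyGlo luminescence; medium-only wells set 100% inhibition.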
With Cc1cc(C)c2nc(N3CCCC(C(=O)N4CCN(c5ncccn5)CC4)C3)sc2c1 (stereo not given) the Potency was 3.16 µM (active).
For Cc1ccccc1C(=O)N/N=C/c1ccc([N+](=O)[O-])s1, the Potency was 12.6 µM (active).
In the case of CN1C2CCC1/C(=C\c1ccccc1)C(=O)/C2=C\c1ccccc1, the Potency is reported as 14.1 µM (active).
For CCC(c1nnnn1C1CCCC1)N(Cc1cccs1)Cc1cc2cc(C)ccc2[nH]c1=O (stereo not given), the Potency was 28.2 µM (active).
In the case of O=C(Nc1cccc2cccnc12)c1csc(COCCO)n1, the Potency is reported as “inactive”.
For Cc1c(N/N=C(\C#N)C(=O)c2ccc(Cl)cc2)c(=O)n(-c2ccccc2)n1C, the Potency was 1.12 µM (active).
With CCn1c2ccccc2c2cc(NC(=O)COC(=O)c3ccccc3F)ccc21 the Potency was 2 µM (active).
For CCOC(=O)C1CCN(c2cc3c(cc2NC(=O)c2ccccc2OCC)n(C)c(=O)n3C)CC1, the Potency was 28.2 µM (active).
In the case of CCn1c(COc2ccccc2C)nnc1SCC(=O)N1CCN(c2ccccc2)CC1, the Potency is reported as 14.1 µM (active).
In the case of O=S(=O)(c1ccccc1)N1CCN(c2ccnc3cc(Cl)ccc23)CC1, the Potency is reported as 25.1 µM (active).
With O=C(/C=C/NNC(=O)c1ccccc1)c1ccc([N+](=O)[O-])cc1 the Potency was 3.16 µM (active).
For CCN(CC)CCNC(=O)C1CCN(S(=O)(=O)c2c(C)noc2/C=C/c2ccccc2F)CC1, the Potency was 3.16 µM (active).
With Cc1[nH]n2c(=O)cc(C(C)(C)C)nc2c1-c1ccccc1 the Potency was 7.08 µM (active).
With Cc1ccccc1NC(=O)CSc1n[nH]c(-c2ccccn2)n1 the Potency was 14.1 µM (active).
In the case of COc1cc(NC(=O)c2cccc3c(-c4cccnc4)coc23)cc(OC)c1OC, the Potency is reported as 3.55 µM (active).
For CCc1ccc(N(CC)C(=O)c2ccc3c(Cl)c4c(nc3c2)CCC4)cc1, the Potency was 3.55 µM (active).
For Fc1ccc2[nH]c3c(NCc4ccccc4)ncnc3c2c1, the Potency was 1.12 µM (active).
With CCN1CCN(CCCNC(=O)c2ccc(/C=C3/Sc4ccccc4N(Cc4ccccc4F)C3=O)cc2)CC1 the Potency was 28.2 µM (active).
With O=C(CCCN1C(=O)/C(=C/c2ccccc2Cl)SC1=S)Nc1ccccn1 the Potency was 11.2 µM (active).
With O=C(N/N=C(\Cc1ncc[nH]1)c1ccccc1)c1ccncc1 the Potency was 10 µM (active).
In the case of C[C@H]1O[C@@H](O[C@H]2[C@@H](O)C[C@H](O[C@H]3[C@@H](O)C[C@H](O[C@H]4CC[C@@]5(C)[C@H](CC[C@@H]6[C@@H]5C[C@@H](O)[C@]5(C)[C@@H](C7=CC(=O)OC7)CC[C@]65O)C4)O[C@@H]3C)O[C@@H]2C)C[C@H](O)[C@@H]1O, the Potency is reported as 0.282 µM (active).
With CCC(C)(C)c1ccc(OCCCC[n+]2ccccc2)c(C(C)(C)CC)c1 the Potency was 3.16 µM (active).
For COc1cc(/C=C/c2ccc3cccc(O)c3n2)cc(OC)c1OC, the Potency was “inactive”.
In the case of CC(=NNc1nc2ccccc2o1)c1ncccn1, the Potency is reported as 0.199 µM (active).
With O=C(NCc1ccccc1)C1=C[C@@H](c2csc3ccccc23)C[C@@H](OCCCCO)O1 the Potency was 3.55 µM (active).
For Cc1cnc(C(=O)NNC(=O)c2ccc(Br)cc2)cn1, the Potency was 25.1 µM (active).
In the case of CC(C)c1ccc2c(c1)C(N1CCNCC1)Cc1ccc(F)cc1S2 (stereo not given), the Potency is reported as 28.2 µM (active).
For CCOc1cc(C=C(C(=O)OC)C(=O)OC)ccc1OCc1ccc([N+](=O)[O-])cc1, the Potency was 25.1 µM (active).
With O=C(c1cccc(Cl)c1)c1nn(-c2ccccc2)c(=O)cc1C(F)(F)F the Potency was 31.6 µM (active).
In the case of COc1ccc(CC(=O)Nc2nc(-c3ccc(OC)c(OC)c3)cs2)cc1OC, the Potency is reported as 3.16 µM (active).
With CCOCCn1ccc2c(OCC(=O)Nc3ccc(OC)c(OC)c3)cccc2c1=O the Potency was “inactive”.
With Cc1cc(C)nc(NNS(=O)(=O)c2ccc(F)c(Cl)c2)n1 the Potency was “inactive”.
In the case of COc1ccc(/C=C2\SC(=S)N(CCCC(=O)Nc3ccccn3)C2=O)cc1OC, the Potency is reported as 14.1 µM (active).
In the case of Cc1ccc(-n2c(-c3ccccc3)c[n+]3c2CCc2ccccc2-3)c(C)c1, the Potency is reported as 0.794 µM (active).
With NC(Cc1ccc(F)cc1)c1csc(NC(=O)NC(c2ccccc2)c2ccccc2)n1 (stereo not given) the Potency was 28.2 µM (active).
In the case of Cc1cc(NC(=O)CSc2nc3c(sc4ccccc43)c(=O)n2CCCN2CCOCC2)n[nH]1, the Potency is reported as 1.58 µM (active).
With CCCc1nc2c(c(=O)c3ccccc3n2C)c(=O)n1C1CCCCCC1 the Potency was 14.1 µM (active).
With CC1CCCCC1NC(=O)/C(C#N)=C/C=C/c1ccccc1[N+](=O)[O-] (stereo not given) the Potency was 3.16 µM (active).
In the case of COc1ccc(C(=O)C=CNNC(=O)c2ccc(Cl)cc2)cc1, the Potency is reported as 14.1 µM (active).
In the case of Cc1cc(Cl)ccc1-c1cc2nc(NCCCN(C)C)n(C)c(=O)c2s1, the Potency is reported as “inactive”.
For O=C(c1ccoc1)N1CCN(c2cc(-c3ccco3)nc3cc(-c4ccccc4)nn23)CC1, the Potency was 25.1 µM (active).
For O=C(NNC(=O)C(c1ccccc1)c1ccccc1)c1ccccn1, the Potency was 3.16 µM (active).
With O=C(CSc1ccc2ccccc2c1)Nc1nc2ccccc2[nH]1 the Potency was 2.82 µM (active).
With Cc1cc(C)c2nc(NNC(=O)c3ccc(S(=O)(=O)N4CCc5ccccc5C4)cc3)sc2c1 the Potency was 3.16 µM (active).
With CN(C)S(=O)(=O)c1cccc(N2C(=O)CC3(CCCCC3)CC2=O)c1 the Potency was “inactive”.
With CC(=O)NC(c1cccc([N+](=O)[O-])c1)c1ccc2cccnc2c1O (stereo not given) the Potency was 0.562 µM (active).
In the case of O=C(NCc1cc(C(F)(F)F)ccc1Cl)c1cccc2c1C(=O)c1ccc(N3CCOCC3)cc1S2(=O)=O, the Potency is reported as 3.98 µM (active).
For CCn1c(/C=C/c2ccc([N+](=O)[O-])o2)nc2ccccc2c1=O, the Potency was 7.08 µM (active).
With O=C(CSc1n[nH]c(-c2ccccn2)n1)Nc1ccccc1 the Potency was 15.8 µM (active).
With Cc1ccc(C)c(NC(=O)c2ccccc2NS(=O)(=O)c2cc([N+](=O)[O-])ccc2C)c1 the Potency was 2.51 µM (active).
For O=C(Nc1ccccc1C(=O)Nc1nnc(C(F)(F)F)s1)c1ccccc1Cl, the Potency was 3.55 µM (active).
For CC(C)CC(=NNC(=O)c1ccncc1)c1cc(Cl)ccc1O, the Potency was 0.708 µM (active).
With COC(=O)c1ccccc1COc1cccn2c(N(C)Cc3cccs3)c(C)nc12 the Potency was 28.2 µM (active).
For Cn1nnnc1Sc1ncnc2scc(-c3ccccc3Cl)c12, the Potency was 3.16 µM (active).
With Cc1[nH]c(-c2ccc(F)cc2)cc1C(=O)N1CCN(c2ccc(Cl)cc2)CC1 the Potency was 25.1 µM (active).
With O=C(N/N=C/c1cc(Br)cc(Br)c1O)c1ccncc1 the Potency was 2.82 µM (active).
In the case of Cc1cc(C)n(-c2nc(NCCN(C)C)c3c4c(sc3n2)COC(C)(C)C4)n1, the Potency is reported as 3.16 µM (active).
For COc1ccc(C(=O)NNC(=S)NC(=O)c2ccccc2)cc1, the Potency was 14.1 µM (active).
In the case of CCN(CC)CCNC(=O)c1ccc(NC(=O)Cc2cccc3ccccc23)cc1, the Potency is reported as 3.98 µM (active).
In the case of CCc1ccccc1OCC(=O)Nc1nc(-c2cccnc2)cs1, the Potency is reported as 14.1 µM (active).

From PubChem BioAssay AID1745848 (National Center for Advancing Translational Sciences (NCATS), 2022)
Potency is read from the fitted curve at half-maximal effect.
